# Assay outcomes from PubChem.
# Autofluor counter: flagged as autofluorescent in microsphere protease counterscreen; fluorescence intensity (no concentration beside the values); AID 624483; compound autofluorescence counterscreen, microsphere flow cytometry; active compounds read high; 3.1% of 360,000 active; in the data active means fluorescence intensity above about 16000; inconclusive means no clear call, values can overlap the other calls
# PriA SSB inh: inhibitors of Klebsiella pneumoniae PriA binding to SSB C-terminal tail, primary screen, biochemical, AlphaScreen | 0.6% of 430,000 active | AlphaScreen SSBct-PriA binding, biotinylated peptide | inhibition, % at 33 µM | PriA–SSB C-terminal tail interaction (Klebsiella pneumoniae); in the data active means inhibition mostly above about 37%, no sharp cut-off; inactive means mostly below about 20%;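 further: plate controls were negative control peptide for no effect and reference peptide for full effect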
# BoNT-F LC inh: BoNT/F light chain protease inhibitors, primary screen, biochemical, flow cytometry, MLPCN library. inhibition, % at 10 µM. 0.22% of 360,000 active. AID 588497, 2011. Multiplex microsphere protease cleavage assay. Botulinum neurotoxin type F light chain protease (Clostridium botulinum); in the data active means inhibition above about 35%, passing the limit was not always enough; inconclusive means no clear call, values can overlap the other calls; further: plate controls were buffer without enzyme for full effect and enzyme alone for no effect
# BoNT A protease: BoNT/A light chain protease inhibitors, primary screen, biochemical, flow cytometry, MLPCN library; Botulinum neurotoxin type A light chain protease (Clostridium botulinum A str. ATCC 3502); multiplex microsphere protease substrate cleavage; inhibition, % at 10 µM; 0.17% of 360,000 active; further: plate controls were buffer without enzyme for full effect and enzyme alone for no effect
# Anthrax LF inh2: Bacillus anthracis LF protease inhibitors, primary screen, biochemical, multiplex microsphere, MLPCN library | multiplex microsphere protease cleavage assay | 0.12% of 360,000 active | Lethal factor (Bacillus anthracis), P15917 | inhibition, % at 10 µM; further: plate controls were buffer without enzyme for full effect and enzyme alone for no effect
# Active calls of the source: *; ? = inconclusive; . = not tested or not shown. An excerpt weighted towards active compounds, which were near 3.1% of everything screened. Unless noted, no stated cut-off is given here; in the data, active means inhibition above about 30%; inconclusive means no clear call, values can overlap the other calls; inactive means below that.
SMILES,Autofluor counter,PriA SSB inh,BoNT-F LC inh,BoNT A protease,Anthrax LF inh2
Nc1c(S(=O)(=O)c2cc(Cl)ccc2Cl)c2nc3ccccc3nc2n1CCN1CCOCC1,24321*,-5,2,?,-1
CCn1c2ccccc2c2nc3cc(S(=O)(=O)N4CCOCC4)ccc3nc21,7049,-17,27,40*,33*
Cc1c(C(O)=C2C(=O)C(=O)N(CCN(C)C)C2c2ccco2)cnn1-c1ccccc1 (stereo not given),.,6,.,.,.
CN(C)c1ccc2nc3ccc(=O)cc-3sc2c1,2898,.,-3,4,-2
Cc1cc(C(=O)NCc2cccnc2)no1,22225*,-11,2,0,-3
Cc1ccc(OCc2nc(C#N)c(N3CCN(c4ccccc4)CC3)o2)cc1,.,74*,.,.,.
CC(=O)c1c(C)[nH]c(C(=O)NC2CCSc3ccccc32)c1C (stereo not given),4588,45*,-5,-2,-2
Cc1cccc(NC(=O)CSc2ccc(NC(=O)c3cccs3)nn2)c1C,.,-9,.,.,.
O=C(NCc1cccnc1)N(c1ccccc1)c1ccccc1,.,37*,.,.,.
C/C(=N\Nc1cc(-c2ccccc2)nc(-c2ccc(Br)cc2)n1)c1cccc(N)c1,17624*,.,-13,-6,-5
Cc1cccc2cc(C(c3nnnn3Cc3ccccc3)N3CCN(c4ccccc4)CC3)c(=O)[nH]c12 (stereo not given),18218*,-11,-8,-4,-3
OCCN1CCN(Cc2cccc(Oc3ccc(Cl)cc3)c2)CC1,20285*,-1,1,1,-1
O=C(CN1CCSCC1)NN=Cc1ccccc1F,.,-3,.,.,.
Cc1ccccc1NC(=O)c1ccc2c(c1)C(=O)N(CCC(C)C)C2=O,4342,3,-8,0,1
Cc1ccc(-n2c(N)c(C(=O)N3CCCCC3)sc2=S)cc1,.,8,.,.,.
Oc1ccc(COCc2ccccc2)c2cccnc12,2116,84*,-20,-2,1
CC(=O)NC12CC3CC(C)(C1)CC(NC(C)=O)(C3)C2,23165*,-9,4,?,-2
COc1cc(OC)c(C2=NOC(C(=O)NCCc3ccccc3)C2)cc1Cl (stereo not given),23621*,-18,-1,-2,-2
O=c1ncn(-c2ccccc2C(F)(F)F)c2ncccc12,3884,-12,-8,-3,-2
Cc1cc(Nc2ccc(C(=O)O)cc2)nc(N)n1,.,-9,.,.,.
CN1CCN(/C=N/C2=C(C#N)C(c3ccccc3)C3=C(CC(C)(C)CC3=O)O2)CC1 (stereo not given),22390*,.,-4,-1,-2
CC(NS(=O)(=O)c1ccc(Cl)cc1)C(c1cccs1)N1CCN(C)CC1 (stereo not given),4037,-9,4,1,0
C=CCn1c(C(CCCC)CC(C)O)n[nH]c1=S (stereo not given),2156,5,0,0,-1
Clc1ccc(OCCCc2nc(-c3ccncc3)no2)c(Cl)c1,3028,-10,5,1,-2
COc1ccc(S(=O)(=O)NCCC(=O)N(C)C)cc1N(C)S(=O)(=O)c1ccc(Cl)cc1,.,9,.,.,.
SMILES,Autofluor counter,PriA SSB inh,BoNT-F LC inh,BoNT A protease,Anthrax LF inh2
CCOC(=O)Cc1nnc(NC(=O)c2ncn[nH]2)s1,23312*,0,-2,-2,-8
N#CC1=C(N)Oc2n[nH]c(-c3ccccn3)c2C1c1c(F)cccc1Cl (stereo not given),2453,42*,-8,0,1
O=C(Nc1ccc2c(c1)CN(C(=O)c1ccco1)CC2)c1c(F)cccc1F,.,-7,.,.,.
NNc1nc(Nc2ccc([N+](=O)[O-])cc2)nc(N2CCCCCC2)n1,3667,54*,-6,-1,7
COc1cc(Br)cc2cc(C(=O)N3CCN(c4ccccn4)CC3)c(=O)oc12,23664*,-11,-1,-1,0
Cc1cc(F)ccc1S(=O)(=O)Nc1ccc2c(c1)CN(C(=O)c1ccccc1)CC2,.,-1,.,.,.
Cc1sc(NC(=O)CN2CCCCCC2)c(C#N)c1C,.,6,.,.,.
COc1ccc(CN2C(=O)c3cccnc3C2Nc2cc(Cl)ccc2OC)cc1 (stereo not given),21495*,-6,-10,-1,-4
CC1(C)Cc2cccc(OCc3ccc(C(=O)N4CCN(c5ccccc5F)CC4)cc3)c2O1,.,-2,.,.,.
COC(=O)c1cc(C(=O)OC)cc(-n2c(C)ccc2C)c1,.,-8,.,.,.
CCOc1ccc2nc(NC(=S)NCc3ccccc3)sc2c1,20242*,-12,2,2,0
Cc1c(C(=O)N2CCN(c3ccccn3)CC2)oc2ccccc12,22383*,-7,1,3,-12
COc1cc(/C=N/Nc2nn3cnnc3c3ccccc23)ccc1O,21210*,.,-3,?,-3
Cn1c(CO)cnc1SCc1c(Cl)cccc1Cl,22193*,4,-1,?,-1
Cc1cc(C)n2nc3nc4c(cc3c2n1)CCCC4,19863*,-1,6,?,2
Cc1nn(C(=O)c2cccnc2)c(C)c1C,20525*,-7,0,0,-2
O=C(O)CC(Cn1[nH]nnc1=S)c1ccccc1 (stereo not given),22296*,-13,0,?,1
Cc1noc(C)c1CN1CCN(C(=O)c2cnc3ccccc3n2)CC1,.,-11,.,.,.
CCOC(=O)C1CCN(C(=O)c2cccnc2Cl)CC1,20039*,9,-1,0,-2
COc1cccc(C(=O)Nc2nnc(Cc3ccc(S(=O)(=O)C(C)C)cc3)o2)c1,.,-3,.,.,.
Oc1ccc(C=Nc2ccc(N3CCOCC3)cc2)c(O)c1,4790,1,-15,-1,-3
O=C(O)CN(c1ccccc1F)S(=O)(=O)c1ccccc1,21296*,-15,-6,?,0
Cc1cc(Cl)ccc1NC(=O)CCCN1C(=O)CCC1=O,11642,-10,-6,0,-1
Cc1oc(C)c(C(=O)O)c1COc1ccc(C(=O)O)cc1,4816,-6,11,0,4
O=C(CCc1ccccc1)NC(=S)Nc1cc(C(F)(F)F)ccc1N1CCOCC1,19113*,-12,-2,2,0
SMILES,Autofluor counter,PriA SSB inh,BoNT-F LC inh,BoNT A protease,Anthrax LF inh2
O=S(=O)(c1cccnc1)N1CCN(Cc2nc(-c3cccs3)cs2)CC1,.,5,.,.,.
CN(C)c1ccc(C(=O)Nc2ccc(S(=O)(=O)NC3=NCCCCC3)cc2)cc1,22816*,2,-1,1,-1
Cc1ccc(OC2CCCN(C(=O)c3ccco3)C2)nn1 (stereo not given),.,-5,.,.,.
COc1ccc(N=C2S/C(=C\c3cc(C)n(C)c3C)C(=O)N2C)cc1,2927,39*,-5,0,-3
O=C(COC(=O)c1ccc2ccccc2c1)Nc1ncc(C(F)(F)F)cc1Cl,2161,-8,-4,0,-3
O=C(O)CSCc1nc2ccccc2c(=O)[nH]1,.,-4,.,.,.
